# About 5,800 (36%) of roughly 16,000 compounds were called active. Roughly 23% stayed inconclusive and do not appear here. The list shows a part of the results. Unmarked numbers belong to inactive results. Calls follow the shape of the dose curve; as a rule, active = well fitted curve in the direction sought with a large enough effect; inconclusive = small, poorly fitted or top-dose-only effect, or effect the other way; inactive = no such curve, though single readings can be large or run the other way.
# Target: Cytochrome P450 2C19 (Homo sapiens) (UniProt P33261)
# Sequence (P33261 whole entry, looked up): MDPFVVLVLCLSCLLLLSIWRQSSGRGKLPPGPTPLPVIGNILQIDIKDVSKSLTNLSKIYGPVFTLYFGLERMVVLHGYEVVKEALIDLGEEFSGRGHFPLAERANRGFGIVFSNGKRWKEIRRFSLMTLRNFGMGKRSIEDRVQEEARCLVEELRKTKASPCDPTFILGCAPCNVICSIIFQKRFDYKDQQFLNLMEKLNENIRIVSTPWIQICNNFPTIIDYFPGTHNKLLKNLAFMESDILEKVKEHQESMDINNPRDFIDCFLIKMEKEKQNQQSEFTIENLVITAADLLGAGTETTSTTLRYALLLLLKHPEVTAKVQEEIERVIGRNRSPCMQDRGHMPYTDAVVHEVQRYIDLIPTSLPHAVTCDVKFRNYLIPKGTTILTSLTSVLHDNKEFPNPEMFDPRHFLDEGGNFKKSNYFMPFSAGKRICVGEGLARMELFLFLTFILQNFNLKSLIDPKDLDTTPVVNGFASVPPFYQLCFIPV
# Assay: Cytochrome panel assay with activity outcomes
# Conditions: recombinant CYP, pro-luciferin dealkylation, luminescence, p450-cyp2c19; series mostly up to 57.1 µM; activity, negative = inhibition: at the top concentration
# % is scaled to controls: 0 for no effect and ±100 for the full control effect.
SMILES,"activity, negative = inhibition",AC50
COc1c(NC(C)=O)c2ccccc2c2ccccc12,4.06% [at 11.4 µM],
O=C(O)/C=C\C(=O)Nc1cccc2c1-c1ccccc1C2=O,28.6% [at 11.4 µM],
CCOC(=O)NC(=O)CSc1nc2ccc(OCC)cc2[nH]1,,14.1 µM (active)
Cc1ccc(/C=C2\SC(=S)N(CCCC(=O)Nc3ccccn3)C2=O)cc1,,10 µM (active)
Cc1ccccc1C1C(C#N)=C2N=C(N)c3c(sc4c3CCCCC4)N2C2=C1C(=O)CC(C)(C)C2 (configuration not stated),,6.31 µM (active)
O=C(O)c1cc2ccccc2c(S(=O)(=O)O)c1O,23.2% [at 11.4 µM],
CCOC(=O)N/N=C1/C[C@@H](O)[C@@H](O)[C@@H]2[C@@H]3C(=O)N([C@@H](C)c4ccccc4)C(=O)[C@H]3CC[C@@H]12,-0.98% [at 11.4 µM],
CCCN(CCC)CCCNC(=O)c1ccc2c(c1)N(CC)C(=O)c1ccccc1S2=O (configuration not stated),33.6%,
Cc1cc(C)n(C(=O)CCCCCCCCC(=O)n2nc(C)cc2C)n1,,3.55 µM (active)
COC(Cn1c(C)c(C(C)=O)c(C(C)=O)c1C)OC,2.91%,
FC(F)(F)c1ccccc1-c1cc(NCCN2CCOCC2)ncn1,15.6%,
CCC(=O)Nc1ccccc1C(=O)OCC(=O)c1ccccc1,,3.55 µM (active)
CC1CCCN(CCCNC(=O)C2CC(=O)N(c3ccc(F)c(Cl)c3)C2)C1 (configuration not stated),,31.6 µM (active)
CC(=O)N1CCC2(CC1)CN(c1ccncc1)C2,30.5%,
COCCn1c(=O)cnc2cnc(Nc3cccc(OC)c3)nc21,-17.7%,
COC(=O)[C@H]1C[C@@H]1[C@H](NC(=O)c1cccnc1)c1ccccc1,-11.7%,
O=C(O)[C@@H]1C[C@@H](C(=O)O)N1,,25.1 µM (active)
Cc1c(Br)cc(C(=O)NC2CCCCC2)c(C)c1C,,14.1 µM (active)
Cc1ccc(SCCNC(=S)Nc2ccc(C)c(C)c2)cc1,,3.16 µM (active)
NCCOB(c1ccccc1)c1ccccc1,-41%,
COc1ccccc1/C=C/C(=O)c1ccc(Cl)cc1,,2.24 µM (active)
CN(CCC#N)C(=O)c1ccc(CNS(=O)(=O)c2ccc(F)cc2)cc1,,17.8 µM (active)
O=C(CNC(=O)c1ccco1)OCc1c(F)cccc1Cl,,15.8 µM (active)
CCOC(=O)c1cccc(NC(=O)COc2ccc([N+](=O)[O-])cc2)c1,,3.55 µM (active)

SMILES,"activity, negative = inhibition",AC50
CN(C)Cc1ccccc1-c1ccc2ncnc(N(C)C)c2c1,-8.91%,
CCCC[C@@H]1C[C@H]1C(NC(=O)c1ccco1)c1ccc(-c2ccccc2)cc1 (some centres not stated),,25.1 µM (active)
O=C(N/N=C/c1ccco1)c1ccc(Br)o1,-25.5%,
CC[C@]1(O)C[C@@H]2CN(CCc3c([nH]c4ccccc34)[C@](C(=O)OC)(c3cc4c(cc3OC)N(C)[C@H]3[C@](O)(C(=O)OC)[C@@H](C(=O)OC)[C@@]5(CC)C=CCN6CC[C@@]43[C@@H]65)C2)C1,-25.1%,
O=C(O)c1cccc(N2CCCC2=O)c1,,31.6 µM (active)
COc1ccccc1/C=N/NC(=Nc1ccc(C)cc1)c1nc2ccccc2s1,-4.38%,
Cn1c(=O)c(-c2cc(F)cc(F)c2)nc2cncnc21,-31.9%,
COc1ccc(N2C(=O)CSC2c2cccc(F)c2)c(OC)c1 (configuration not stated),,11.2 µM (active)
CCc1cccc2c3c([nH]c12)[C@@](CC)(CC(=O)O)OCC3,-5.37% [at 25.6 µM],
Cc1cc(N2CCOCC2)nc(SCc2ccc(Cl)cc2Cl)n1,,2.24 µM (active)
COc1ccc(-c2nc3cnc(N4CCN(C)CC4)nc3n(Cc3ccc(F)cc3)c2=O)cc1,10.3%,
C[N+]1(CC(=O)OCCCc2ccccc2)CCOCC1,-21.7%,
CCc1nnc(NC(=O)CSc2ncnc3c2cnn3-c2ccc(OC)cc2)s1,-18.2%,
O=C(O)/C=C\C(=O)Nc1ncn[nH]1,10.9% [at 11.4 µM],
CCOC(=O)c1nnn(-c2nonc2N)c1-c1ccccc1,,2.82 µM (active)
Cc1cc(N2CCN(C)CC2)n2nc(-c3ccc(Cl)cc3)nc2n1,4.95% [at 11.4 µM],
CS(=O)(=O)N1CCC[C@@]2(CCN(C(=O)Nc3cccc(F)c3)C2)C1,-16.4%,
CCCn1c(=O)c2[nH]c(C3CCCC3)nc2n(CCC)c1=O,-41.7%,
CN(C)c1ccc(-c2nc(NC3CCNCC3)c3ccccc3n2)cc1,-7.38%,
CCc1ccccc1NC(=O)CSc1nc(-c2ccccc2)nn1C(=O)c1cccc([N+](=O)[O-])c1,,0.398 µM (active)
N#Cc1cccc(-c2nc(NCc3cccs3)c3ccccc3n2)c1,-23.1%,
COCCN(C(=O)C(C)C)c1nnc(-c2ccc(C)cc2)s1,,7.94 µM (active)
CN(C)Cc1cc(C(C)(C)C)ccc1-c1ccc(C(C)(C)C)cc1CN(C)C,39.4% [at 11.4 µM],

# — PubChem BioAssay AID1851 (National Center for Advancing Translational Sciences (NCATS), 2009)
